Assay results taken from PubChem BioAssay (NCATS).
Results filed as inconclusive are left out. Where a call stands in place of a potency, no number is given. The source made the active and inactive calls. Unless noted, the call rests on the fitted dose curve; in most records, active means well fitted curve in the direction sought with a large enough effect; inconclusive means small, poorly fitted or top-dose-only effect, or another doubt; inactive means no such curve, though single readings can be large; an effect the other way counts as inactive or inconclusive.

Key:
[1] = target: Metallo-beta-lactamase type 2 (Klebsiella pneumoniae) (UniProt C7C422); assay: qHTS to identify inhibitors of the New Delhi Metallo-beta-lactamase (NDM): assay validation screen against the NCATS LOPAC Collection (AID 1794843);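 further: nitrocefin turnover by NDM-1 measured as 485 nm absorbance at plateau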
Procedure, shortened: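 Enzyme 2 nM final, 50 mM HEPES pH 7.0, 1 uM ZnSO4, 0.01% Tween20; cpds in DMSO, preincub w/ enzyme; + nitrocefin (50 uM stock); A485 at plateau; no-enzyme column as blank.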

[2] = target: Glutathione peroxidase 1 (Homo sapiens) (UniProt P07203); assay: Primary qHTS Assay for Inhibitors of Recombinant Selenoprotein Glutathione Peroxidase 1 (GPX1) (AID 1845191); further: nearly all actives have a fitted effect of over 65% in size
Procedure, shortened: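 GR-coupled assay: compounds preincubated 30 min at room temperature with GPX1, then reaction started with CHP; final 10 nM GPX1, 1 mM GSH, 0.5 mM CHP, 0.5 mM NADPH, 100 nM GR, 0.01% BSA, pH 7.5 Tris buffer. NADPH fluorescence (340/450 nm) read at 0 and 15 min.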

[3] = target: Phospholipid hydroperoxide glutathione peroxidase GPX4 (Homo sapiens) (UniProt P36969); assay: Primary qHTS Assay for Inhibitors of Recombinant Selenoprotein Glutathione Peroxidase 4 (GPX4) (AID 1845192); settings: outcome: dose series up to 50 µM unless noted; further: nearly all actives have a fitted effect of over 65% in size
Procedure, shortened: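 GR-coupled assay: recombinant GPX4 preincubated 30 min with compound at room temperature; final 200 nM GPX4, 1 mM GSH, 0.5 mM cumene hydroperoxide, 0.5 mM NADPH, 100 nM GR, 0.01% BSA, pH 7.5 Tris. NADPH fluorescence (340/450 nm) read at 0 and 15 min.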

7G8 = assay: qHTS profiling for inhibitors of Plasmodium falciparum proliferation (AID 504749); further: nearly all actives have a fitted effect of over 60% in size; further: potency means the concentration at half of the fitted maximal effect; settings: P. falciparum in erythrocytes, SYBR Green DNA, 72 h; series mostly up to 28.7 µM
Procedure, shortened: (§1)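 Readout was DNA-dye fluorescence from lysed cultures, ex 485/em 535 nm. Parasitized red cells had grown 72 h with compound; data scaled between 0.29 uM artemisinin and DMSO wells and corrected using vehicle-only plates.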

AS120 = assay: as above; settings: P. falciparum in erythrocytes, SYBR Green DNA, 72 h; series mostly up to 28.7 µM
Procedure, shortened: as §1

ATS95 = assay: as above; settings: P. falciparum in erythrocytes, SYBR Green DNA, 72 h; series mostly up to 28.7 µM
Procedure, shortened: as §1

[4] = qHTS drug screen for cell cycle checkpoint inhibitors in PARPi-resistant BRCA-mutant ovarian cancer cell lines. (AID 1963452; calls by dose curve); settings: PEO1/OlaR viability, CellTiter-Glo luminescence, 96 h, stronger effect = lower value
Procedure, shortened: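 PEO1, PEO4 and PEO1/OlaR ovarian cancer cells, 600 per well, exposed 96 h at 37C to a dilution series. Viability read by CellTiter-Glo luminescence, normalized to DMSO and empty wells; activity summarized as Z-AUC.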

[5] = qHTS profiling for inhibitors of Plasmodium falciparum proliferation (AID 504749); further: nearly all actives have a fitted effect of over 60% in size; further: potency means the concentration at half of the fitted maximal effect; settings: P. falciparum in erythrocytes, SYBR Green DNA, 72 h
Procedure, shortened: as §1

3D7 = assay: as above; settings: P. falciparum in erythrocytes, SYBR Green DNA, 72 h; series mostly up to 28.7 µM
Procedure, shortened: as §1

AA1029 = assay: as above; settings: P. falciparum in erythrocytes, SYBR Green DNA, 72 h; series mostly up to 28.7 µM
Procedure, shortened: as §1

ATS189 = assay: as above; settings: P. falciparum in erythrocytes, SYBR Green DNA, 72 h; series mostly up to 28.7 µM
Procedure, shortened: as §1

C2A = assay: as above; settings: P. falciparum in erythrocytes, SYBR Green DNA, 72 h; series mostly up to 28.7 µM
Procedure, shortened: as §1

[6] = measured here: PEO1 parental Z-AUC
[7] = at 28.7 µM (top of the series), parasite line A
[8] = at 28.7 µM (top of the series), parasite line B
[9] = at 12.8 µM (top of the series), parasite line A
[10] = at 12.8 µM (top of the series), parasite line B

Sequence of Metallo-beta-lactamase type 2 (Klebsiella pneumoniae) (C7C422 whole entry, looked up): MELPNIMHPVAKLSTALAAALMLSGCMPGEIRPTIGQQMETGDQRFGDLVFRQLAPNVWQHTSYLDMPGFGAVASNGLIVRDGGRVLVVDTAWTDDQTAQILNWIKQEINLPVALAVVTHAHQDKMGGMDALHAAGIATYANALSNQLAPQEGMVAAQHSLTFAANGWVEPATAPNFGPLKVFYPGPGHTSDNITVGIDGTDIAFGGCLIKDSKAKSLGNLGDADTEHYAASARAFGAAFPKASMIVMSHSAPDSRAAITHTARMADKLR
Sequence of Glutathione peroxidase 1 (Homo sapiens) (P07203 whole entry, looked up): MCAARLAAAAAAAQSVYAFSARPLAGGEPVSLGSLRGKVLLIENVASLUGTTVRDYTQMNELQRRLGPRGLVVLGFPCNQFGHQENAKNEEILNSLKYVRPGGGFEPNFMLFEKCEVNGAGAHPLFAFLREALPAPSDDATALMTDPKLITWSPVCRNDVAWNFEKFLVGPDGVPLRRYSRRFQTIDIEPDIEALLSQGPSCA
Sequence of Phospholipid hydroperoxide glutathione peroxidase GPX4 (Homo sapiens) (P36969 whole entry, looked up): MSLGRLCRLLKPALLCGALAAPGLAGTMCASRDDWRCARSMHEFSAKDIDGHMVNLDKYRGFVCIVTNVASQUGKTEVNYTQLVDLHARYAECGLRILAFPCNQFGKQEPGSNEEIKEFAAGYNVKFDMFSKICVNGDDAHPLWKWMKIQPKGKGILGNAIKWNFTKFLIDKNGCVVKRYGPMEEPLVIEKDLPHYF

With `c1cc(CN2CCCCC2)cc(OCCCNc2nc3ccccc3s2)c1` the Potency [1] was “inactive”, the Potency [2] was “inactive” and the outcome [3] was “inactive”. For the same molecule, the Potency (7G8) was 6.31 µM (active), the Potency (AS120) was 5.01 µM (active) and the Potency (ATS95) was 7.94 µM (active).
In the case of `Nc1ncn([C@@H]2O[C@H](CO)[C@@H](O)[C@H]2O)c(=O)n1`, the Potency [1] is reported as “inactive”, the Potency [2] is reported as “inactive” and the Z-AUC [4] is reported as 1.1 (inactive). The Z-AUC [4, 6] was 0.0153, the Z-AUC ([4]; measured here: PEO4 Z-AUC) was -0.332 and the activity, negative = inhibition [5, 7] was -1.52% (inactive). For the same molecule, the activity, negative = inhibition [5, 8] was 6.7% (inactive), the Potency (3D7) was “inactive” and the Potency (7G8) was “inactive”. The Potency (AA1029) was “inactive”, the Potency (AS120) was “inactive” and the Potency (ATS189) was “inactive”. The Potency (ATS95) was “inactive” and the Potency (C2A) was “inactive”.
In the case of `CCN1CCc2nc(N)oc2CC1`, the Potency [1] is reported as “inactive”, the Potency [2] is reported as “inactive” and the activity, negative = inhibition [5, 7] is reported as 1.51% (inactive). For the same molecule, the activity, negative = inhibition [5, 8] was 1.64% (inactive), the Potency (3D7) was “inactive” and the Potency (7G8) was “inactive”. The Potency (AA1029) was “inactive”, the Potency (AS120) was “inactive” and the Potency (ATS189) was “inactive”. For the same molecule, the Potency (ATS95) was “inactive” and the Potency (C2A) was “inactive”.
In the case of `COc1ccc(CCN(C)CCCC(C#N)(c2cc(OC)c(OC)c(OC)c2)C(C)C)cc1OC` (stereo not drawn), the Potency [1] is reported as “inactive”, the Potency [2] is reported as “inactive” and the outcome [3] is reported as “inactive”. For the same molecule, the Potency (7G8) was 10 µM (active).
For `COCCOC(=O)C1=C(C)NC(C)=C(C(=O)OC(C)C)C1c1cccc([N+](=O)[O-])c1` (stereo not drawn), the Potency [1] was “inactive”, the Potency [2] was “inactive” and the outcome [3] was “inactive”. The Potency (7G8) was 11.2 µM (active), the Potency (AS120) was 7.94 µM (active) and the Potency (C2A) was “inactive”.
For `COc1ccc2c(c1OC)C(=O)O[C@@H]2[C@H]1c2c(cc3c(c2OC)OCO3)CCN1C`, the Potency [1] was “inactive”, the Potency [2] was “inactive” and the Z-AUC [4] was 0.757 (inactive). The Z-AUC [4, 6] was 0.922 and the Z-AUC ([4]; measured here: PEO4 Z-AUC) was 0.499.
With `CN(C)CC/C=C1\c2ccccc2COc2ccccc21` the Potency [1] was “inactive”, the Potency [2] was “inactive” and the activity, negative = inhibition [5, 7] was 0.213% (inactive). For the same molecule, the activity, negative = inhibition [5, 8] was 6.5% (inactive), the Potency (3D7) was “inactive” and the Potency (7G8) was 12.6 µM (active). For the same molecule, the Potency (AA1029) was 8.91 µM (active).
In the case of `CC(C)(Oc1ccc(CCNC(=O)c2ccc(Cl)cc2)cc1)C(=O)O`, the Potency [1] is reported as “inactive”, the Potency [2] is reported as “inactive” and the activity, negative = inhibition [5, 9] is reported as -1.93% (inactive). The activity, negative = inhibition [5, 10] was -2.04% (inactive), the Potency (3D7) was “inactive” and the Potency (7G8) was “inactive”. The Potency (AA1029) was “inactive”, the Potency (AS120) was “inactive” and the Potency (ATS189) was “inactive”. The Potency (ATS95) was “inactive” and the Potency (C2A) was “inactive”.
With `CCCCNC(=O)NS(=O)(=O)c1ccc(C)cc1` the Potency [1] was “inactive”, the Potency [2] was “inactive” and the activity, negative = inhibition [5, 7] was 1.62% (inactive). For the same molecule, the activity, negative = inhibition [5, 8] was 0.192% (inactive), the Potency (3D7) was “inactive” and the Potency (7G8) was “inactive”. The Potency (AA1029) was “inactive”, the Potency (AS120) was “inactive” and the Potency (ATS189) was “inactive”. The Potency (ATS95) was “inactive” and the Potency (C2A) was “inactive”.
For `C[n+]1cc2c3c(ccc2c2ccc4cc5c(cc4c21)OCO5)OCO3`, the Potency [1] was “inactive”, the Potency [2] was “inactive” and the outcome [3] was “inactive”. The activity, negative = inhibition [5, 7] was -18.2% (inactive), the activity, negative = inhibition [5, 8] was -15.2% (inactive) and the Potency (AA1029) was “inactive”. For the same molecule, the Potency (AS120) was “inactive”, the Potency (ATS95) was “inactive” and the Potency (C2A) was “inactive”.
With `CN(C(=O)CCCOc1ccc2[nH]c(=O)ccc2c1)C1CCCCC1` the Potency [1] was “inactive”, the Potency [2] was “inactive” and the activity, negative = inhibition [5, 7] was -9.28% (inactive). For the same molecule, the activity, negative = inhibition [5, 8] was 16% (inactive), the Potency (3D7) was “inactive” and the Potency (7G8) was 11.2 µM (active). For the same molecule, the Potency (AA1029) was “inactive”, the Potency (AS120) was “inactive” and the Potency (ATS189) was “inactive”. The Potency (ATS95) was “inactive”.
In the case of `C#CCN(C)CCCOc1ccc(Cl)cc1Cl`, the Potency [1] is reported as “inactive”, the Potency [2] is reported as “inactive” and the activity, negative = inhibition [5, 7] is reported as 6.5% (inactive). The activity, negative = inhibition [5, 8] was 12.2% (inactive), the Potency (3D7) was “inactive” and the Potency (AA1029) was “inactive”. The Potency (AS120) was “inactive”, the Potency (ATS189) was “inactive” and the Potency (ATS95) was “inactive”. The Potency (C2A) was “inactive”.
With `NC(Cc1ccc(Cl)cc1)C(=O)O` (stereo not drawn) the Potency [1] was “inactive”, the Potency [2] was “inactive” and the outcome [3] was “inactive”. For the same molecule, the activity, negative = inhibition [5, 7] was 17.3% (inactive), the activity, negative = inhibition [5, 8] was 7.34% (inactive) and the Potency (3D7) was “inactive”. The Potency (AA1029) was “inactive”, the Potency (AS120) was “inactive” and the Potency (ATS189) was “inactive”. The Potency (ATS95) was “inactive” and the Potency (C2A) was “inactive”.
For `CCO/C([O-])=N/c1c[n+](N2CCOCC2)no1`, the Potency [1] was “inactive”, the Potency [2] was “inactive” and the activity, negative = inhibition [5, 9] was 2.13% (inactive). The activity, negative = inhibition [5, 10] was 0.211% (inactive), the Potency (3D7) was “inactive” and the Potency (7G8) was “inactive”. For the same molecule, the Potency (AA1029) was “inactive”, the Potency (AS120) was “inactive” and the Potency (ATS189) was “inactive”. For the same molecule, the Potency (ATS95) was “inactive” and the Potency (C2A) was “inactive”.
For `CCCCCCCC/C=C\CCCCCCCC(=O)NCc1ccc(O)c(OC)c1`, the Potency [1] was “inactive”, the Potency [2] was “inactive” and the outcome [3] was “inactive”. For the same molecule, the Potency ([5]; parasite line A) was 7.08 µM (active) and the Potency (ATS189) was 8.91 µM (active).
With `C[C@]12C=CC(=O)C=C1CC[C@H]1[C@@H]3C[C@@H](O)[C@](O)(C(=O)CO)[C@@]3(C)C[C@H](O)[C@@]12F` the Potency [1] was “inactive” and the outcome [3] was “inactive”.
With `COCCCC/C(=N\OCCN)c1ccc(C(F)(F)F)cc1` the Potency [1] was “inactive”, the Potency [2] was “inactive” and the outcome [3] was “inactive”. The activity, negative = inhibition [5, 7] was -21.1% (inactive), the Potency (3D7) was “inactive” and the Potency (7G8) was 10 µM (active). The Potency (ATS189) was “inactive”.
For `CN1C(=O)CC[C@H]1c1cccnc1`, the Potency [1] was “inactive” and the outcome [3] was “inactive”.
In the case of `CCN(CC)CC(=O)Nc1c(C)cccc1C`, the Potency [1] is reported as “inactive”, the Potency [2] is reported as “inactive” and the outcome [3] is reported as “inactive”. The activity, negative = inhibition [5, 7] was 7.16% (inactive), the activity, negative = inhibition [5, 8] was 15.8% (inactive) and the Potency (3D7) was “inactive”. The Potency (AA1029) was “inactive”, the Potency (AS120) was “inactive” and the Potency (ATS189) was “inactive”. For the same molecule, the Potency (ATS95) was “inactive” and the Potency (C2A) was “inactive”.
